Screening results as filed in PubChem.
HCT116 PTEN-null = growth suppressors of cells with PTEN tumor suppressor deletion; AID 827; viability, % at 10 µM; 140,000 compounds, 1.2% hits; HCT116 PTEN-null viability, CellTiter-Glo, 60 h; active compounds read low;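 active means viability at or below a set limit, 4 SD under the median of all tested compounds, cut at about 3.7% in these data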;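 further: PTEN knockout HCT116 line with beta catenin targeted HCT116 as companion control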
p97 inhibitor = blocks human p97 ATPase activity; P55072; 220,000 compounds, 0.42% hits; inhibition, % at 8 µM; AID 1481; recombinant p97 ATPase, Kinase-Glo ATP luminescence, 3 h; in the data active means inhibition above about 15%
Target sequence (P55072 whole entry, looked up): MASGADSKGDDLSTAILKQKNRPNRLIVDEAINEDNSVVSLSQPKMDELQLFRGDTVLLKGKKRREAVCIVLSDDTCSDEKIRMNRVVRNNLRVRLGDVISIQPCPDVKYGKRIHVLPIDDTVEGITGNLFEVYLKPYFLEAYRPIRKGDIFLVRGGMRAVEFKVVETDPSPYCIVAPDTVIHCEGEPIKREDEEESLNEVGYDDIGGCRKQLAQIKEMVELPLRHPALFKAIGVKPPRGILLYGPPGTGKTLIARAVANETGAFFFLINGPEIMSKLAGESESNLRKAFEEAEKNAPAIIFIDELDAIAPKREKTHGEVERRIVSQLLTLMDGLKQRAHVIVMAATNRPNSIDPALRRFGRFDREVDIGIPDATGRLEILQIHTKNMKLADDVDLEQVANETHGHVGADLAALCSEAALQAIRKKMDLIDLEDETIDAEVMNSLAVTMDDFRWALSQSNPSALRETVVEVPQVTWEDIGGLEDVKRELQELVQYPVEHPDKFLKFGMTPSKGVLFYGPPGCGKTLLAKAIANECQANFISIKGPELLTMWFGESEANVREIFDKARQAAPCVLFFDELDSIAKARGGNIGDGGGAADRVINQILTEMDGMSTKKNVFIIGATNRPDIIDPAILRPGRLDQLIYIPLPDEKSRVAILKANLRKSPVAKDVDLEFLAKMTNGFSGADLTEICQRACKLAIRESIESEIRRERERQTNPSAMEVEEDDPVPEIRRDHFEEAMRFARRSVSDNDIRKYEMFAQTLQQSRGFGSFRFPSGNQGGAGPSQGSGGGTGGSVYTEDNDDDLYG
Insulin prom inh = TRM-6 insulin promoter activity inhibition; 130,000 compounds, 0.9% hits; inhibition, % at 2 µM; TRM-6 cells (human fetal islet line), insulin promoter-eGFP reporter, imaging; reporter expression induced with tamoxifen;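 active means inhibition above the mean plus 3 SD, with well images judged a real hit on visual review, cut at about 60% in these data, passing the limit was not always enough; inconclusive means inhibition over the cutoff but images rejected on review; inactive means inhibition not above the cutoff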
L major viab = reduces viability of Leishmania major promastigotes. inhibition, % at 10 µM. resazurin fluorescence viability. 200,000 compounds, 9% hits. AID 1063; in the data active means inhibition above about 50%;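 further: promastigotes grown with compound for 44 hours at 28 °C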
ROMK mod = modulators of human ROMK potassium channel | P48048 | Tet-inducible ROMK, thallium flux fluorescence; actives lie on both sides | B-score at 10 µM | 130,000 compounds, 2% hits | AID 1918;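 active means signal ratio slope over the read window, or its plate-corrected B-score, at least 3 SD from the plate mean, either direction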;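 further: B-score of the F/F0 ratio slope over 7 to 12 s after thallium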
bCat KO growth = beta-catenin-lacking colon tumor cell growth suppression | HCT116 beta-catenin knockout viability, CellTiter-Glo, 60 h; active compounds read low | viability, % at 10 µM | 140,000 compounds, 1.5% hits | AID 818;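 active means viability at or under a set limit, the compound median less 4 SD, cut at about 6% in these data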
Lmaj promast 1uM = L. major promastigote growth inhibition, 1 uM repeat; shares compounds with L major viab; resazurin fluorescence, 48 h; inhibition, % at 1 µM; 1,100 compounds, 13% hits;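 active means inhibition above about 50% in both repeat tests, limit read from the data; inconclusive means one repeat under the set limit, the other over it; inactive means both repeats under the set limit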
Large screens that a line does not name were inactive (follow-up assays come after a bar, where shown). This is a sample that favours compounds with a hit; in the whole collection about 10% have one here.

CCC(C#CCN1CCCCC1)(CC)OCCC#N	L major viab 65 | Lmaj promast 1uM inactive
COc1cc(C#N)c(N=C(SCC#N)N2CCOCC2)cc1OC	none (no result: HCT116 PTEN-null, Insulin prom inh, bCat KO growth)
COc1ccc(C(NC(C)=O)c2c(O)ccc3ccccc23)cc1OC (centres undefined)	none (no result: Insulin prom inh, ROMK mod)
CN(C)CCOc1ccccc1-c1ccccc1	none
CCOC(=O)C1CCN(C(=O)C(C)c2ccc([N+](=O)[O-])cc2)CC1 (centres undefined)	none (no result: HCT116 PTEN-null, bCat KO growth)
CCOc1ccc2nc(NC(=O)c3ccoc3C)sc2c1	none (no result: ROMK mod)
COc1ccccc1OCCNC(=O)Cc1ccc(Cl)c(Cl)c1	none (no result: HCT116 PTEN-null, bCat KO growth)
Cc1c(NC(=O)c2ccc(S(=O)(=O)N(C)c3ccccc3)cc2)c(=O)n(-c2ccccc2)n1C	none (no result: HCT116 PTEN-null, bCat KO growth)
C/C(N)=C(/C#N)C(=O)CSc1nnc(Nc2ccccc2)s1	L major viab 54 (no result: HCT116 PTEN-null, bCat KO growth) | Lmaj promast 1uM inactive
COc1ccc(-[n+]2c(C)cc(/C=C3\Sc4ccccc4N3C)cc2C)cc1	L major viab 101 (no result: HCT116 PTEN-null, ROMK mod, bCat KO growth) | Lmaj promast 1uM 101
O=C1CCCc2c1cc(-c1ccccc1)n2-c1ccc(O)cc1	L major viab 53 | Lmaj promast 1uM inactive
O=C(O)Cc1ccc2sc(-c3ccccc3)nc2c1	L major viab 72 | Lmaj promast 1uM inactive
Nc1c(-c2ccccc2)c(CN2CCOCC2)nn1-c1ccc(C(=O)O)cc1	L major viab 66 (no result: ROMK mod) | Lmaj promast 1uM inactive
CC1CCCN(C(=O)N2c3ccccc3Sc3ccccc32)C1 (centres undefined)	none
CN(C)S(=O)(=O)c1cccc(N=c2scc(-c3ccc4c(c3)NC(=O)CO4)n2CC2CCCO2)c1 (centres undefined)	L major viab 96 | Lmaj promast 1uM inactive
Cc1c(O)ccc(NS(=O)(=O)c2ccccc2)c1C	none (no result: HCT116 PTEN-null, Insulin prom inh, bCat KO growth)
CCCN1C2CCCC1CC(NC(=S)NCCCOCC)C2 (centres undefined)	none (no result: HCT116 PTEN-null, Insulin prom inh, bCat KO growth)
CCC(C)(C)NC(=O)CN(Cc1ccc2c(c1)OCO2)C(=O)CCC(=O)Nc1ccccn1	none
CC(C)Cc1nc2ccccc2n1CCc1ccccc1	L major viab 56 | Lmaj promast 1uM inactive
CC(CN1CCOCC1)C(=O)c1ccccc1 (centres undefined)	none
O=c1c2ccccc2nc2c3ccccc3c(NCCN3CCOCC3)nn12	HCT116 PTEN-null 2.5, L major viab 100, bCat KO growth 1.9 | Lmaj promast 1uM inactive
CSc1ccccc1NC(=O)NCCCl	none (no result: HCT116 PTEN-null, Insulin prom inh, bCat KO growth)
Cc1noc(C)c1C(=O)NNc1cc(Cl)ccc1Cl	none (no result: HCT116 PTEN-null, Insulin prom inh, L major viab, ROMK mod, bCat KO growth)
O=C(O)CC(NC(=S)NCc1ccccc1)C(=O)O (centres undefined)	L major viab 80 | Lmaj promast 1uM inactive
CN(C)CCCN=c1cc(-c2ccccc2)oc2ccc(Cl)cc12	L major viab 100 (no result: HCT116 PTEN-null, bCat KO growth) | Lmaj promast 1uM 89
COc1ccc(CN2CCC(CNC(=O)NC3CCCCC3)CC2)cc1	L major viab 90 (no result: Insulin prom inh) | Lmaj promast 1uM inactive
COc1ccc(NC(=O)c2sccc2SCc2cccc(C(F)(F)F)c2)cc1	L major viab 100 (no result: ROMK mod) | Lmaj promast 1uM inactive
CCOC(=O)c1ccccc1NC(=O)c1ccccc1N(C)S(C)(=O)=O	L major viab 90 (no result: ROMK mod) | Lmaj promast 1uM inactive
N=c1n(CC(=O)O)c2ccccc2n1Cc1ccccc1Cl	none (no result: ROMK mod)
OC12CCCCC1C(c1ccc3c(c1)OCO3)N(Cc1ccccc1F)CC2 (centres undefined)	L major viab 60 | Lmaj promast 1uM inactive
Cc1ccc(S(=O)(=O)c2ccc(Oc3cccc(C)c3)cc2)cc1	L major viab 74 (no result: ROMK mod) | Lmaj promast 1uM 85
Cc1ccc(C(=O)C(C(=O)/C=C/c2ccccc2)=C2SCCCS2)cc1	HCT116 PTEN-null 3.5, L major viab 100, bCat KO growth 2.9 | Lmaj promast 1uM inactive
CCn1c(CNc2ccccc2Cl)nnc1SCC(=O)OC1CCCCC1	none (no result: Insulin prom inh)
O=C(CCC(=O)Nc1ccccc1Cl)NNC(=O)c1ccco1	none (no result: Insulin prom inh)
CC(=O)O/C(=C\c1cn(C(C)=O)c2ccccc12)C(=O)O	none (no result: HCT116 PTEN-null, Insulin prom inh, L major viab, bCat KO growth)
Cc1ccc2nc3cc([N+](=O)[O-])cc([N+](=O)[O-])c3cc2c1	L major viab 101 (no result: HCT116 PTEN-null, bCat KO growth) | Lmaj promast 1uM 100
CCC(Sc1nc2sc(C(=O)OC)c(C)c2c(=O)n1N)C(=O)NCC1CCCO1 (centres undefined)	none (no result: ROMK mod)
CCSC1=NCCN1C(=O)C(C)(C)Oc1ccc(Cl)cc1	L major viab 65 (no result: HCT116 PTEN-null, Insulin prom inh, bCat KO growth) | Lmaj promast 1uM inactive
Cc1ccc(CNc2ccc(N3CCOCC3)cc2)s1	Insulin prom inh inconclusive, L major viab 81 (no result: ROMK mod) | Lmaj promast 1uM inactive
O=C(Nc1cccn(Cc2ccccc2)c1=O)NC1CCCCC1	L major viab 78 (no result: ROMK mod) | Lmaj promast 1uM inactive
COc1cc(/C=C(\C#N)C(=O)NC(C)C)ccc1OCc1ccc(C(=O)O)cc1	none (no result: HCT116 PTEN-null, Insulin prom inh, L major viab, ROMK mod, bCat KO growth)
O=C1CC(c2ccc3c(c2)OCO3)c2cc3c(cc2N1)OCCO3 (centres undefined)	none (no result: ROMK mod)
CC(=O)Nc1ccc(S(=O)(=O)NCCSCc2ccccc2Cl)cc1	L major viab 68 (no result: ROMK mod) | Lmaj promast 1uM inactive
CCn1nc(C)c(Br)c1Nc1ccc(Br)cc1	none (no result: HCT116 PTEN-null, Insulin prom inh, bCat KO growth)
CCS(=O)(=O)c1nnnn1-c1ccccc1S(C)(=O)=O	L major viab 54 | Lmaj promast 1uM inactive
O=C(C1CCC(CNc2nc(=S)[nH]c3ccccc23)CC1)N1CCN(c2ccccn2)CC1 (centres undefined)	L major viab 99 | Lmaj promast 1uM inactive
Cc1cc(C(F)(F)F)nn1CC(=O)Nc1ccc(Br)c2cccnc12	L major viab 96 (no result: ROMK mod) | Lmaj promast 1uM inactive
COC(=O)c1ccc(/C=N/NC(=O)C(=O)NCC2CCCO2)cc1 (centres undefined)	none (no result: HCT116 PTEN-null, Insulin prom inh, L major viab, ROMK mod, bCat KO growth)
O=C(CN1CCOCC1)Nc1c2c(nc3ccccc13)N(Cc1ccccc1)CC2	none (no result: Insulin prom inh, ROMK mod)
Cc1ccc(S(=O)(=O)NC(N)=NCCc2ccc(Cl)cc2)cc1C	L major viab 51 | Lmaj promast 1uM inactive
Cc1sc(-n2c(C)cc(/C=C3\SC(=S)NC3=O)c2C)c(C#N)c1C	none (no result: Insulin prom inh)
Cc1nc2ccc(Cl)cc2c(-c2ccccc2F)c1CC(=O)O	L major viab 62 | Lmaj promast 1uM inactive
CCOc1ccccc1N(C(=O)Nc1cccc(Cl)c1)C1=NC(C)CS1 (centres undefined)	L major viab 81 | Lmaj promast 1uM inactive
COc1ccc(-n2nnnc2S(=O)(=O)Cc2ccc(C(=O)O)cc2)cc1	none (no result: ROMK mod)
CCOC(=O)C(=CNc1ccc2c(c1)c1ccccc1n2CC)C(=O)OCC	none (no result: HCT116 PTEN-null, Insulin prom inh, L major viab, ROMK mod, bCat KO growth)
Cc1ccc(-n2c(SCC(=O)N/N=C/c3c(C)nn(-c4ccccc4)c3C)nc3ccccc3c2=O)cc1	none (no result: Insulin prom inh, ROMK mod)
CC(C)(C)c1ccc(Cn2nc(CC(=O)O)c3ccccc3c2=O)cc1	none (no result: HCT116 PTEN-null, bCat KO growth)
Cc1ccc(NP(=O)(c2ccc(N(C)C)cc2NC(=O)c2cccs2)N2CCOCC2)cc1 (centres undefined)	none (no result: Insulin prom inh, ROMK mod)
